High-throughput results deposited in PubChem by National Center for Advancing Translational Sciences (NCATS).
Sampled rows, rich in hits. Any-hit rate of the full collection: about 2.9%.
IDH1 R132H inh = blocks human mutant IDH1 R132H enzyme; O75874; hit rate 0.093% among 390,000; Potency, µM (titrated, usually from 76.6 µM), usual class: inhibitors; AID 602179; IDH1-R132H enzyme, NADPH consumption, diaphorase/resazurin fluorescence; further: nearly all actives have a fitted effect of over 65% in size
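IDH1-R132H (0.5 ug/mL) preincubated 30 min with compound, then NADPH (0.016 mM) and alpha-KG (2 mM) added; 80 min at RT, pH 7.5. Remaining NADPH coupled via diaphorase/resazurin to fluorescence (540/590 nm); concentration-response curves normalized to no-enzyme control.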
B2AR arrestin = agonists driving beta-arrestin recruitment to human beta2-adrenergic receptor; P07550; beta-arrestin recruitment to beta2AR, cell-based reporter; Potency, µM (titrated, usually from 46.1 µM), actives largely listed as activators; hit rate 0.02% among 330,000; further: nearly all actives have a fitted effect of over 65% in size
D3 ag = activates the human D3 dopamine receptor; AID 652048; P35462; D3R DiscoveRx beta-arrestin cells, luminescence, 90 min; max activation, %; hit rate 0.58% among 410,000; in the data active means max activation above about 30%
Target sequence (P35462 whole entry, looked up): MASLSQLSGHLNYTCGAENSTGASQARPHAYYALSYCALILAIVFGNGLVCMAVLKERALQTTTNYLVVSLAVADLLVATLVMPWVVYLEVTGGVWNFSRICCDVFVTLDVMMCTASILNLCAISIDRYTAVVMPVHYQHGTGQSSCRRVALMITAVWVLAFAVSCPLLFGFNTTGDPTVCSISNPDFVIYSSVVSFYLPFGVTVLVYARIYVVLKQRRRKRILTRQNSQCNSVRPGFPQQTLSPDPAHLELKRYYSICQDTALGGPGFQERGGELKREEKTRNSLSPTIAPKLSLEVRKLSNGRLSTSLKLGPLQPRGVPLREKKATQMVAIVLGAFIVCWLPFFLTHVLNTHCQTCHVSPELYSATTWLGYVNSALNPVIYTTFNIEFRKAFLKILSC
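Cells at 1500/well, incubated overnight, then treated with pinned compounds (dopamine as control) for 90 min at 37 degrees C. DiscoveRx reagent added for 30 - 60 minutes at room temperature; luminescence read.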
a7 integrin act = integrin-mediated muscular dystrophy alleviation activation; alpha7betagal myoblasts, beta-gal FDG fluorescence, 48 h; Potency, µM (doses to about 38.3 µM), usual class: activators; hit rate 0.064% among 350,000; further: nearly all actives have a fitted effect of over 60% in size
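alpha7betagal+/- myoblasts (passage 13, 250/well) treated 48 h at 37C with compounds at 1:260 dilution of DMSO stock. Lysed, then beta-galactosidase activity read as FDG fluorescence (ex 480/em 540) after 30 min, with pre-read for autofluorescence.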
DRD3 antagonist = antagonists of human D3 dopamine receptor; P35462; D3R cells, DiscoveRx beta-arrestin luminescence, antagonist mode; active compounds read low; max response, negative = inhibition, %; hit rate 2.5% among 360,000; AID 652054; in the data active means max response below about -50%; inconclusive means no clear call, values can overlap the other calls
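Cells plated overnight at 1500 cells/well, then exposed to library compounds with dopamine controls for 90 minutes at 37 degrees C. DiscoveRx reagent added for 30–60 minutes at room temperature; luminescence read, quantitative HTS format.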
Numbers stand for hits; ! = a repeat was not active. Unless noted, the call rests on the fitted dose curve; in most records, active means well fitted curve in the direction sought with a large enough effect; inconclusive means small, poorly fitted or top-dose-only effect, or another doubt; inactive means no such curve, though single readings can be large; an effect the other way counts as inactive or inconclusive.

CCCCC(CC)CCC(CC(C)C)OS(=O)(=O)O (configuration not stated) was read as D3 ag inactive.
For FC(F)(F)c1ccccc1Cc1c(-c2ccc(Cl)cc2)nc2ccc(Br)cn12 the results were D3 ag inactive and DRD3 antagonist -54.
Cc1cccc(N(C(=O)C(F)(F)F)C(C(=O)NC2CCCCC2)c2cccs2)c1 (configuration not stated) was read as IDH1 R132H inh inactive, B2AR arrestin inactive, D3 ag inactive, a7 integrin act inactive and DRD3 antagonist inactive.
Screening Cc1cc(OCC(O)CN2CCN(c3ccccn3)CC2)cc(C)c1Cl (configuration not stated) returned IDH1 R132H inh inactive, B2AR arrestin inactive, D3 ag 51, a7 integrin act inactive and DRD3 antagonist inactive.
FC(F)(F)c1cnc(Sc2nnc(-c3cccs3)n2CC2CCCO2)c(Cl)c1 (configuration not stated) was read as IDH1 R132H inh inactive, B2AR arrestin inactive, D3 ag 30.8, a7 integrin act inactive and DRD3 antagonist inactive.
Screening COC/C=C/C1=CC2=CC(=O)C(C)(OC(=O)c3cnc4ccccc4n3)C(=O)C2=CN1Cc1ccccc1 (configuration not stated) returned IDH1 R132H inh inactive, B2AR arrestin inactive, D3 ag inactive, a7 integrin act inactive and DRD3 antagonist -65.
`CN(Cc1ccccc1)Cc1ccccc1` gave D3 ag inactive.
CCC(C(=O)NCCc1cc(OC)ccc1OC)n1nc(C)c2sc3ccccc3c2c1=O (configuration not stated) was read as IDH1 R132H inh inactive and D3 ag inactive.
CCOc1cc(C#N)c(-n2nnc3c(sc4nc(C)cc(C)c43)c2=O)cc1OCC was read as IDH1 R132H inh inactive and D3 ag inactive.
`O=C(COC(=O)C1=COCCO1)Nc1cc(Cl)c(Cl)cc1Cl` gave IDH1 R132H inh inactive, B2AR arrestin inactive, D3 ag inactive, a7 integrin act inactive and DRD3 antagonist inactive.
O=C(COC(=O)/C=C/c1ccco1)Nc1cc(S(=O)(=O)N2CCOCC2)ccc1Cl was read as IDH1 R132H inh inactive, B2AR arrestin inactive, D3 ag inactive, a7 integrin act inactive and DRD3 antagonist inactive.
Screening Cc1ccc(-c2nc3ccc(C)cn3c2Cc2ccccc2C(F)(F)F)cc1 returned D3 ag inactive and DRD3 antagonist inactive.
Cc1ccc(C)c(N2CCN(C(=O)c3ccc4nc(-c5ccco5)c(-c5ccco5)nc4c3)CC2)c1 was read as IDH1 R132H inh inactive, B2AR arrestin inactive, D3 ag 34, a7 integrin act inactive and DRD3 antagonist inactive.
For Cc1sc2ncnc(NC3CCN(Cc4ccccc4)CC3)c2c1C the results were IDH1 R132H inh inactive, B2AR arrestin inactive, D3 ag inactive, a7 integrin act inactive and DRD3 antagonist -75.
`CC(C)CNS(=O)(=O)c1cc(C(=O)N2CC(C)OC(C)C2)c(Cl)cc1Cl` (configuration not stated) gave IDH1 R132H inh inactive, B2AR arrestin inactive, D3 ag inactive, a7 integrin act inactive and DRD3 antagonist -54.6.
CCN(c1ccccc1)c1nnc(NC(=O)Nc2ccc(Br)cc2)s1 was read as IDH1 R132H inh inactive and D3 ag inactive.
`Cn1nc(C(=O)NCc2ccccc2Cl)c2c1-c1ccccc1SC2` gave IDH1 R132H inh inactive and D3 ag inactive.
CC1CCN(CCCOc2ccc(Cl)cc2Br)CC1 was read as IDH1 R132H inh inactive, B2AR arrestin inactive, D3 ag inactive, a7 integrin act inactive and DRD3 antagonist -89.
For O=C1C2C(C(=O)N1/N=C/c1cc(Br)cc([N+](=O)[O-])c1O)C1C=CC2C12CC2 (configuration not stated) the results were IDH1 R132H inh inactive, B2AR arrestin inactive, D3 ag inactive, a7 integrin act inactive and DRD3 antagonist -70.
CCn1c(-c2ccc(F)cc2)n[nH]c1=S was read as IDH1 R132H inh inactive, B2AR arrestin inactive, D3 ag inactive, a7 integrin act inactive and DRD3 antagonist -88.0.
`COc1ccc(F)cc1-c1cc(NC=O)c2ncc(-c3cccc(C(=O)N(C)C)c3)n2c1` gave D3 ag 52.1 and DRD3 antagonist inconclusive.
COc1ccc(NS(=O)(=O)c2cccc(C(=O)N/N=C(\C)c3ccc(-n4ccnc4)cc3)c2)cc1 was read as IDH1 R132H inh inactive, B2AR arrestin inactive, D3 ag inactive, a7 integrin act inactive and DRD3 antagonist inactive.
CC(C)CCN(C(=O)Nc1ccc(Cl)cc1)C1CCN(C(C)C)CC1 was read as IDH1 R132H inh inactive, B2AR arrestin inactive, D3 ag inactive, a7 integrin act inactive and DRD3 antagonist -59.
For CCn1c(-c2ccc(C(C)(C)C)cc2)n[nH]c1=S the results were IDH1 R132H inh inactive, B2AR arrestin inactive, D3 ag inactive, a7 integrin act inactive and DRD3 antagonist inactive.
For O=C(O)CCC(=O)N1CCN(c2cccc(Cl)c2)CC1 the results were IDH1 R132H inh inactive, B2AR arrestin inactive, D3 ag inactive, a7 integrin act inactive and DRD3 antagonist -63.
CC1=NN(c2nc(-c3ccccc3)cs2)C(=O)C1 was read as IDH1 R132H inh inactive, B2AR arrestin inactive, D3 ag inactive, a7 integrin act inactive and DRD3 antagonist inactive.
`Cc1ccccc1NC(=O)c1cc(S(=O)(=O)c2ccccc2)ccc1Cl` gave IDH1 R132H inh inactive, B2AR arrestin inactive, D3 ag inactive, a7 integrin act inactive and DRD3 antagonist -51.7.
`CC(C)CC1Nc2ncnc(N3CCOCC3)c2N(Cc2ccccc2)C1=O` (configuration not stated) gave IDH1 R132H inh inactive, B2AR arrestin inactive, D3 ag 60.5!, a7 integrin act inactive and DRD3 antagonist inactive.
Screening Oc1cccc(-c2c3nc(c(-c4cccc(O)c4)c4ccc([nH]4)c(-c4cccc(O)c4)c4nc(c(-c5cccc(O)c5)c5ccc2[nH]5)CC4)C=C3)c1 returned D3 ag inactive.
CCOc1ccc2nc(N3CCN(C(=O)CS(=O)(=O)c4ccc(F)cc4)CC3)sc2c1 was read as IDH1 R132H inh inactive and D3 ag inactive.
For Cc1nnc(NC(=O)c2sc3ccccc3c2Cl)s1 the results were IDH1 R132H inh inactive, B2AR arrestin inactive, D3 ag inactive, a7 integrin act inactive and DRD3 antagonist -73.
COc1cc(C2NCCc3c2[nH]c2ccccc32)ccc1OC(C)C (configuration not stated) was read as B2AR arrestin inactive.
`CCc1nn(CC(=O)NC(C)CC)c(=O)c2cc3c(OC)cccc3n12` (configuration not stated) gave IDH1 R132H inh inactive and D3 ag inactive.
